Shown are actives, neighbours in structure and some others; about 7.5% of the full set was active somewhere.
Luc counter = Counterscreen for Luciferase (Kinase-Glo TM) Inhibition; Luciferin 4-monooxygenase (Photuris pensylvanica), Q27757; Kinase-Glo luciferase, ATP luminescence, 8 min; Potency, µM (highest dose often 38.3 µM), inactives show at the top dose activity change, negative = inhibition, hits mostly inhibitors; hit rate 0.28% among 200,000; AID 1379, 2008; also: % is scaled to controls: 0 for no effect and ±100 for the full control effect; nearly all actives have a fitted effect of over 60% in size
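Substrate mix (final 50 mM imidazole pH 7.2, 50 mM KCl, 7 mM MgCl2, 10 uM ATP, 0.01% Tween 20, 0.05% BSA) plus pin-tool compound, then Kinase-Glo detection mix; 8 min ambient, luminescence read.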
NPC1 promoter act = qHTS Assay for NPC1 Promoter Activators | Huh7 NPC1 promoter luciferase reporter, 24 h | hit rate 2.4% among 320,000 | AID 485313, 2010 | Potency, µM (doses to about 9.22 µM), inactives show at the top dose activation, actives largely listed as activators; also: % of control where 0% means no effect; nearly all actives have a fitted effect of over 60% in size
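Luciferase expression driven by the NPC1 promoter was measured in stably transfected Huh7 cells after a 24 h compound incubation, using a luciferase reagent and a luminescence read.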
FLuc counter = qHTS profiling assay for firefly luciferase inhibitor/activator using purifed enzyme and Km concentrations of substrates (counterscreen for miR-21 project) | purified FLuc, Km substrates, luminescence inhibition | Potency, µM (doses to about 57.5 µM), for the others: at the top dose activity change, negative = inhibition, hits mostly inhibitors | hit rate 6.9% among 360,000;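 also: plate controls were vehicle for no effect and reference inhibitor for full effect; nearly all actives have a fitted effect of over 55% in size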
Target sequence (P08659 whole entry, looked up): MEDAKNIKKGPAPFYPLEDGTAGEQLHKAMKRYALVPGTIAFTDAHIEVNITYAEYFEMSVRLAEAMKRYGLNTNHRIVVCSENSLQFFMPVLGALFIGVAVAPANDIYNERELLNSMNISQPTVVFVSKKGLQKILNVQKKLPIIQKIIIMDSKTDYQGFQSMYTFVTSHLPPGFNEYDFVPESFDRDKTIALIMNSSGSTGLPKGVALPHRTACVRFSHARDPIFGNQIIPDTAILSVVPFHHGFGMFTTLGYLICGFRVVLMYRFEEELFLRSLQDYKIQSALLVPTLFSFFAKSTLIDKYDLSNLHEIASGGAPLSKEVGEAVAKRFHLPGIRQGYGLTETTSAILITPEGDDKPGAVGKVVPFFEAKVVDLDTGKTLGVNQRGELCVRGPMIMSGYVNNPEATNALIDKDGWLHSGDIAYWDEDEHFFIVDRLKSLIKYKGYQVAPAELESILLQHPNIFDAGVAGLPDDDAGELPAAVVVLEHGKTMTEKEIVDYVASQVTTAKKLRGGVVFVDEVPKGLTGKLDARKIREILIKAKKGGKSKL
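Biochemical qHTS of compounds, final roughly 60 µM downward over six points, against 10 nM purified firefly luciferase using Km concentrations of substrates (10 uM D-luciferin, 10 uM ATP) in Tris acetate pH 7.5 buffer; luminescence output.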
SMN2 splice enh = qHTS Assay for Enhancers of SMN2 Splice Variant Expression; HEK293 SMN2-luciferase splicing reporter, luminescence, 30-36 h; Potency, µM (titrated, usually from 46.1 µM), inactives show at the top dose activity change, positive = activation, hits mostly activators; hit rate 2.8% among 210,000; AID 1458, 2008; also: % of control where 0% means no effect; nearly all actives have a fitted effect of over 55% in size
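HEK293 cells carry an SMN2 minigene-luciferase reporter in which exon 7 inclusion puts luciferase in frame. Cells were seeded at 2000 cells/well, attached for 10-12 hours, then exposed to compounds for 30-36 hours at 37C before ONE-Glo luminescence.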
ELG1 genotoxic = qHTS screen for small molecules that induce genotoxicity in human embryonic kidney (HEK293T) cells expressing luciferase-tagged ELG1 | HEK293T ELG1-luciferase reporter, luminescence, 16 h | Potency, µM (doses to about 46 µM), inactives show at the highest dose activity change, positive = activation, hits mostly activators | hit rate 1.3% among 330,000 | AID 504466, 2011; also: % of control where 0% means no effect; nearly all actives have a fitted effect of over 60% in size
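HEK293T cells expressing luciferase-tagged ELG1 were exposed to compound or DMSO vehicle for 16 hr at 37 °C and 5% CO2. Luciferase activity was then measured with ONE-Glo after 30 min at room temperature.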
Rab9 promoter act = qHTS Assay for Rab9 Promoter Activators; Potency, µM (highest dose often 9.22 µM), inactives show top-dose activation, negative = inhibition, usual class: activators; hit rate 2.8% among 320,000; Huh7 Rab9 promoter-luciferase reporter, luminescence, 24 h; also: % of control where 0% means no effect; nearly all actives have a fitted effect of over 60% in size
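Stable Rab9-luc Huh7, 1500 cells/well, 2 h settle; cmpd in DMSO, 24 h, 37 °C/5% CO2; luciferase reagent 10 min RT; luminescence.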
Numbers without * were called inactive; [ ] = dose if it differs, or a comment. Calls follow the shape of the dose curve; as a rule, active = well fitted curve in the direction sought with a large enough effect; inconclusive = small, poorly fitted or top-dose-only effect, or another doubt; inactive = no such curve, though single readings can be large; an effect the other way counts as inactive or inconclusive. Potency is read from the fitted curve at half-maximal effect.

For O=C(Nc1nc2ccc(F)cc2s1)c1cccs1 the results were Luc counter -28%, NPC1 promoter act 3.2µM*, FLuc counter 2.4µM*, SMN2 splice enh 3.2µM*, ELG1 genotoxic inconclusive and Rab9 promoter act 1.1µM*.
Screening O=C(CSc1ncccc1-c1nc2ccccc2[nH]1)Nc1ccc2c(c1)OCCO2 returned Luc counter -2%, NPC1 promoter act 7%, FLuc counter 27µM*, SMN2 splice enh -6%[1.84 µM], ELG1 genotoxic 11% and Rab9 promoter act 20%.
Cc1ccc(NC(=O)c2ccc(CNc3c(N4CCOCC4)c(=O)c3=O)cc2)cc1 was read as Luc counter -1%, NPC1 promoter act 1%, FLuc counter 15µM*, SMN2 splice enh -14%, ELG1 genotoxic 1% and Rab9 promoter act 3%.
COc1cc(C(=O)NCc2ccc3c(c2)CCN3C(=O)c2ccncc2)cc(OC)c1OC was read as FLuc counter -10%.
COc1ccc(CC(=O)n2nc(-c3ccc(Cl)cc3)nc2NCc2ccco2)cc1 was read as Luc counter -5%, NPC1 promoter act inconclusive, FLuc counter -2%, SMN2 splice enh inconclusive, ELG1 genotoxic 14% and Rab9 promoter act 3.2µM*.
O=C(COc1ncnc2ccccc12)c1ccc2c(c1)OCCO2 was read as NPC1 promoter act 1.1µM*, FLuc counter 4.8µM*, ELG1 genotoxic inconclusive and Rab9 promoter act 1.1µM*.
For COc1cc(/C=N/Nc2ccc(Cl)c(C(=O)O)c2)ccc1OC(=O)c1ccco1 the results were Luc counter 3%, NPC1 promoter act inconclusive, FLuc counter inconclusive, SMN2 splice enh 3%, ELG1 genotoxic -20% and Rab9 promoter act 26%.
Cc1ccc(-n2c(=O)c3ccc(C(=O)NCc4ccccc4Cl)cc3n(CC(=O)Nc3cccc(F)c3)c2=O)cc1 was read as FLuc counter 0% and SMN2 splice enh 0%.
Screening CS/C(N)=N/N=C/c1ccc([N+](=O)[O-])cc1 returned Luc counter -5%, NPC1 promoter act 2.8µM*, FLuc counter 21µM*, SMN2 splice enh 7%, ELG1 genotoxic inconclusive and Rab9 promoter act inconclusive.
`CCOC(=O)c1ccc2nc(NC(=O)c3ccco3)sc2c1` gave Luc counter -16%, NPC1 promoter act 0.89µM*, FLuc counter 2.7µM*, SMN2 splice enh 2.2µM*, ELG1 genotoxic inconclusive and Rab9 promoter act 0.71µM*.
Screening Cc1ccsc1/C=N/NC(=O)c1nnn(-c2nonc2N)c1C(C)C returned NPC1 promoter act -3%, FLuc counter 17µM*, ELG1 genotoxic -1% and Rab9 promoter act -1%.
For N#C/C(=C(/O)CN1CCCC1)c1nc(-c2ccccc2)cs1 the results were NPC1 promoter act 4µM*, FLuc counter 19µM*, ELG1 genotoxic inconclusive and Rab9 promoter act 3.2µM*.
Screening O=C(N/N=C/c1cccc(Cl)c1)c1c(O)c2c([nH]c1=O)CCCC2 returned NPC1 promoter act 2.8µM*, FLuc counter inconclusive, ELG1 genotoxic inconclusive and Rab9 promoter act 2.5µM*.
Screening CCC(=O)NNc1nc2c(F)cc(F)cc2s1 returned Luc counter -4%, NPC1 promoter act -1%, FLuc counter 3%, SMN2 splice enh 7%, ELG1 genotoxic 3% and Rab9 promoter act 0%.
`Clc1ccc(CCNc2nc3ccccc3c3nc(-c4ccccc4)nn23)cc1` gave FLuc counter -6% and SMN2 splice enh -7%.
Screening COC(=O)c1cc(C(C)=O)n2ccccc12 returned Luc counter -1%, NPC1 promoter act -2%, FLuc counter 11%, SMN2 splice enh 12%, ELG1 genotoxic inconclusive and Rab9 promoter act -3%.
`C=CCn1c(=NC(=O)c2cccs2)sc2cccc(OC)c21` gave NPC1 promoter act -1%, FLuc counter 15µM*, ELG1 genotoxic -8% and Rab9 promoter act 14%.
Screening NC(=O)COC(=O)/C=C/c1cccc(Br)c1 returned Luc counter -2%, NPC1 promoter act 2%, FLuc counter -8%, SMN2 splice enh 9%, ELG1 genotoxic -4% and Rab9 promoter act 1%.
O=C(c1cnc(N2CCCCC2)c2ccccc12)N1CCN(c2ccc(F)cc2)CC1 was read as FLuc counter 6%.
Screening CC(=O)c1cccc(NC(=O)Nc2ccc3c(c2)N(C)C(=O)CS3)c1 returned Luc counter 1%, NPC1 promoter act 1%, FLuc counter 15µM*, SMN2 splice enh -19%, ELG1 genotoxic -31% and Rab9 promoter act -10%.
For CCOc1cc(/C=N/Nc2cccc(C(=O)O)c2)ccc1OC(=O)c1ccccc1 the results were Luc counter -1%, NPC1 promoter act 0.089µM*, FLuc counter 17µM*, SMN2 splice enh 1µM*, ELG1 genotoxic inconclusive and Rab9 promoter act 0.1µM*.
`CN(C)c1ccc(NC(=O)Cn2c(SCc3ccc(F)cc3)nc3cccnc32)cc1` gave FLuc counter -5%.
Screening Cc1ccc2c(c1)Cc1nc3ccccc3nc1-2 returned Luc counter 8.9µM*, NPC1 promoter act 4%, FLuc counter 1.1µM*, SMN2 splice enh inconclusive, ELG1 genotoxic -2% and Rab9 promoter act inconclusive.
`CCC(=O)N1CCCc2cc(S(=O)(=O)N3CCC(C(=O)NC4CCC(C)CC4)CC3)ccc21` (stereo unspecified) gave FLuc counter -3%.
`Cc1cc2nc(-c3ccc(SCC(=O)NC(C)C)nc3)[nH]c2cc1C` gave Luc counter inconclusive, NPC1 promoter act 2.8µM*, FLuc counter 2.1µM*, SMN2 splice enh inconclusive, ELG1 genotoxic 8% and Rab9 promoter act 3.2µM*.
`CCc1ccc(NC(=O)c2cnn(-c3ccccc3)c2-n2cccc2)cc1` gave FLuc counter -10% and SMN2 splice enh inconclusive.
COc1ccccc1CNC(=O)CN1N=C(c2ccccc2)CCC1=O was read as FLuc counter 1%.
COc1ccc(C(=O)N/N=C/C(=O)c2ccccc2)cc1 was read as NPC1 promoter act 2.5µM*, FLuc counter 1.5µM*, ELG1 genotoxic 10µM* and Rab9 promoter act inconclusive.

Screens (PubChem)
